# The sample as a whole holds a higher share of hits than the screen did.
# Sa growth 42C = inhibitors of Staphylococcus aureus growth at 42 °C | S. aureus RN4220 growth, OD600, 20 h; hits give low values | 170,000 tested, 0.53% active | relative growth, % (no concentration beside the values);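 active = relative growth at most 50% at the other temperature and 20+ points below 30 °C, or under 10% at both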
# Sa helicase inh = blocks Staphylococcus aureus DNA helicase | purified S. aureus helicase, fluorescence unwinding assay | inhibition, % (test concentration not listed) | 120,000 tested, 0.05% active; in the data active = inhibition above about 25%, passing the limit was not always enough
# A number is an active result; – = inactive; · = no result shown; ! = a repeat was not active.
SMILES,Sa growth 42C,Sa helicase inh
C1=C(c2c[nH]c3ccccc23)CCN(Cc2ccccc2)C1,-0.9,–
Cc1ccc(S(=O)(=O)NC(=O)N2CC3CC(C2)c2cccc(=O)n2C3)cc1 (centres undefined),–,–
Clc1ccc(CSC(Cn2ccnc2)c2ccc(Cl)cc2Cl)cc1 (centres undefined),-0.3,·
N#CC(C#N)=Cc1sccc1Br,–,–
N#C/C(=C\c1ccccc1)C(=O)O,–,–
CCc1c(CCN)csc1C,–,–
O=C1C=Cc2ccc3c4c(ccc1c24)C=CC3=O,–,48
CN1C2CCC1CC(OC(=O)C(c1ccccc1)c1ccccc1)C2 (centres undefined),–,–
O=S(=O)(c1ccc(Cl)cc1)N1CCCCC1c1cccnc1 (centres undefined),–,–
CCOC(=O)c1c(-c2ccccc2)n(Cc2ccccc2)c2ccc(O)c(CN(C)C)c12,-0.9,–
CN(C)C(=O)Oc1cccc2cccnc12,–,–
CCOc1ccccc1NC1=NC(C)CS1 (centres undefined),–,–
COC(=O)c1cccc(N2Cc3ccccc3C2=N)c1,·,–
Clc1ccc(COC(Cn2ccnc2)c2ccc(Cl)cc2Cl)c(Cl)c1 (centres undefined),0.0!,·
CCn1nc(-c2ccccc2)nc2c(=O)n(C)c(=O)nc1-2,0.3,–
O=c1c2ccccc2[se]n1-c1ccccc1,0.3,·
CCCCCCCCCCCCCCCC[n+]1ccccc1,-0.8,·
CCN(CC)C1CCCCC1,–,–
Cc1cccc(NC2=NC(C)CS2)c1 (centres undefined),–,–
Cc1ccc(CN(C(=O)Nc2ccc(C)c(F)c2)C2CCN(Cc3ccccc3)CC2)o1,–,–
C=C(C)CN(CC)C1CCC(CC)CC1 (centres undefined),–,–
COc1ccc(C2=[N+]([O-])C(C)(C(=O)c3ccccc3)N(O)C2OC)cc1 (centres undefined),–,–
c1ccc(Cn2ccnc2)cc1,–,·
O=C1C2CCN(CC2)C1Cc1ccc2ccccc2c1O (centres undefined),–,–
COc1ccc(C(CN(C)C)C2(O)CCCCC2)cc1 (centres undefined),0.0!,·
O=C(O)c1ccccc1C(=O)Nc1cccc2ccccc12,·,–
CN1C(=O)CC(=O)NC1=O,–,–
CC(=O)Nc1cccc(OC(=O)N(C)C)c1,–,–
C[CH2][Hg][S]c1ccccc1C(=O)O,-0.5,·
Clc1ccc(CN2CCN(Cc3ccccc3)CC2)cc1,–,–

# From PubChem
